# Laboratory results taken from PubChem BioAssay AID1159580 (chemical genetic matrix, 2015).
# Hit rate of the full screen: of about 5,500 compounds, about 2,000 (36%) were called active. Inconclusive results (about 18%) are left out. Some of the results follow. A number with no mark means an inactive call. Cut-off read from the data, not from the text of the source: active = normalized growth mostly below about 0.91 (no sharp cut-off); inconclusive = no clear call, values can overlap the other calls; inactive = mostly above about 0.92.
# Assay: chemical genetic growth profiling, strain panel (AID 1159580);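 note: tested at 20 µM; growth read once vehicle control cultures reached saturation at 30 °C; 1 = growth at the plate median or of vehicle wells; lower values mean less growth of the strain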
# Conditions: S. cerevisiae deletion strains, growth OD
# [1] = locus YAR019C, strain CDC15, active compounds read low
# [2] = locus YBL105C, strain PKC1, active compounds read low
# [3] = locus YBR135W, strain CKS1, active compounds read low
# [4] = locus YBR136W, strain MEC1, active compounds read low
# [5] = locus YBR160W, strain CDC28, active compounds read low
# [6] = locus YDL017W, strain CDC7, active compounds read low
# [7] = locus YDL028C, strain MPS1, active compounds read low
# [8] = locus YDL101C, strain DUN1, active compounds read low
# [9] = locus YDL108W, strain KIN28, active compounds read low
# [10] = locus YDL132W, strain cdc53, active compounds read low
# [11] = locus YDL214C, strain PRR2, active compounds read low
# [12] = locus YDR052C, strain DBF4, active compounds read low
# [13] = locus YDR054C, strain cdc34, active compounds read low
# [14] = locus YDR226W, strain ADK1, active compounds read low
# [15] = locus YDR477W, strain SNF1, active compounds read low
# [16] = locus YER123W, strain YCK3, active compounds read low
# [17] = locus YER133W, strain GLC7, active compounds read low
# [18] = locus YFL009W, strain cdc4, active compounds read low
# [19] = locus YFL029C, strain CAK1, active compounds read low
# [20] = locus YFR003C, strain YPI1, active compounds read low
# [21] = locus YFR019W, strain FAB1, active compounds read low
# [22] = locus YFR028C, strain CDC14, active compounds read low
# [23] = locus YGR040W, strain KSS1, active compounds read low
# [24] = locus YGR052W, strain FMP48, active compounds read low
# [25] = locus YGR092W, strain DBF2, active compounds read low
# [26] = locus YHR030C, strain SLT2, active compounds read low
# [27] = locus YHR079C, strain IRE1, active compounds read low
# [28] = locus YHR082C, strain KSP1, active compounds read low
# [29] = locus YHR205W, strain SCH9, active compounds read low
# [30] = locus YIL147C, strain SLN1, active compounds read low
# [31] = locus YJL095W, strain BCK1, active compounds read low
# [32] = locus YJL128C, strain PBS2, active compounds read low
# [33] = locus YJL157C, strain FAR1, active compounds read low
# [34] = locus YJR016C, strain ILV3, active compounds read low
# [35] = locus YJR066W, strain TOR1 (second series), active compounds read low
# [36] = locus YJR066W, strain TOR1, active compounds read low
# [37] = locus YKL048C, strain ELM1, active compounds read low
# [38] = locus YKL067W, strain YNK1, active compounds read low
# [39] = locus YKL101W, strain HSL1, active compounds read low
# [40] = locus YKL193C, strain SDS22, active compounds read low
# [41] = locus YKL203C, strain TOR2, active compounds read low
# [42] = locus YLR113W, strain HOG1, active compounds read low
# [43] = locus YLR133W, strain CKI1, active compounds read low
# [44] = locus YLR403W, strain SFP1, active compounds read low
# [45] = locus YML070W, strain DAK1, active compounds read low
# [46] = locus YMR001C, strain CDC5, active compounds read low
# [47] = locus YMR205C, strain PFK2 (second series), active compounds read low
# [48] = locus YMR277W, strain FCP1, active compounds read low
# [49] = locus YNL006W, strain LST8, active compounds read low
# [50] = locus YNL020C, strain ARK1, active compounds read low
# [51] = locus YNL161W, strain CBK1, active compounds read low
# [52] = locus YNL183C, strain NPR1, active compounds read low
# [53] = locus YNL207W, strain RIO2, active compounds read low
# [54] = locus YNL222W, strain SSU72, active compounds read low
# [55] = locus YNL307C, strain MCK1 (second series), active compounds read low
# [56] = locus YOL078W, strain AVO1, active compounds read low
# [57] = locus YOL136C, strain PFK27, active compounds read low
# [58] = locus YOR061W, strain CKA2, active compounds read low
# [59] = locus YOR119C, strain RIO1, active compounds read low
# [60] = locus YOR231W, strain MKK1, active compounds read low
# [61] = locus YOR329C, strain SCD5, active compounds read low
# [62] = locus YPL031C, strain PHO85, active compounds read low
# [63] = locus YPL153C, strain RAD53, active compounds read low
# [64] = locus YPL204W, strain HRR25, active compounds read low
# [65] = locus YPL209C, strain IPL1, active compounds read low
# [66] = locus YPL256C, strain CLN2, active compounds read low
# [67] = locus YPR025C, strain CCL1, active compounds read low
# [68] = locus YPR106W, strain ISR1, active compounds read low
# [69] = locus YPR111W, strain DBF20, active compounds read low
# [70] = strain NNK1, active compounds read low
# [71] = strain TSCII, active compounds read low
smiles,measurement,setting,value
Cc1ccc(S(=O)(=O)CCSC2=CC(=O)CC(C)(C)S2)cc1,normalized growth,[1],1.01
same,normalized growth,[2],0.987
same,normalized growth,[3],1
same,normalized growth,[4],1
same,normalized growth,[5],0.998
same,normalized growth,[6],0.998
same,normalized growth,[7],1
same,normalized growth,[8],1
same,normalized growth,[9],1
same,normalized growth,[10],1
same,normalized growth,[11],0.98
same,normalized growth,[12],1
same,normalized growth,[13],0.998
same,normalized growth,[14],0.994
same,normalized growth,[15],0.974
same,normalized growth,[16],0.924
same,normalized growth,[17],0.895
same,normalized growth,[18],0.997
same,normalized growth,[19],1.01
same,normalized growth,[20],0.997
same,normalized growth,[21],0.905
same,normalized growth,[22],0.998
same,normalized growth,[23],0.948
same,normalized growth,[24],0.987
same,normalized growth,[25],1
same,normalized growth,[26],0.987
same,normalized growth,[27],1.06
same,normalized growth,[28],1.08
same,normalized growth,[29],0.988
same,normalized growth,[30],0.997
same,normalized growth,[31],0.948
same,normalized growth,[32],1.02
same,normalized growth,[33],0.973
same,normalized growth,[34],0.999
same,normalized growth,[35],0.892
same,normalized growth,[36],1.04
same,normalized growth,[37],0.985
same,normalized growth,[38],0.987
same,normalized growth,[39],0.995
same,normalized growth,[40],1
same,normalized growth,[41],0.978
same,normalized growth,[42],1.05
same,normalized growth,[43],0.963
same,normalized growth,[44],0.95
same,normalized growth,[45],0.965
same,normalized growth,[46],0.999
same,normalized growth,[47],0.974
same,normalized growth,[48],1
same,normalized growth,[49],0.996
same,normalized growth,[50],0.979
same,normalized growth,[51],1
same,normalized growth,[52],1.02
same,normalized growth,[53],1
same,normalized growth,[54],1
same,normalized growth,[55],0.977
same,normalized growth,[56],0.997
same,normalized growth,[57],0.929
same,normalized growth,[58],0.969
same,normalized growth,[59],0.996
same,normalized growth,[60],0.968
same,normalized growth,[61],1
same,normalized growth,[62],0.961
same,normalized growth,[63],0.959
same,normalized growth,[64],0.912
same,normalized growth,[65],0.998
same,normalized growth,[66],1.09
same,normalized growth,[67],1
same,normalized growth,[68],1.01
same,normalized growth,[69],0.999
same,normalized growth,[70],1.03
same,normalized growth,[71],1
CC(=O)c1sc(SCCS(=O)(=O)c2ccc(C)cc2)c2c1CC(C)(C)CC2=O,normalized growth,[1],0.984
same,normalized growth,[2],1.01
same,normalized growth,[3],0.984
same,normalized growth,[4],0.98
same,normalized growth,[5],0.98
same,normalized growth,[6],0.992
same,normalized growth,[7],0.98
same,normalized growth,[8],0.969
same,normalized growth,[9],0.97
same,normalized growth,[10],0.978
same,normalized growth,[11],0.926
same,normalized growth,[12],0.935
same,normalized growth,[13],1.01
same,normalized growth,[14],0.962
same,normalized growth,[15],0.643 (active)
same,normalized growth,[16],0.914
same,normalized growth,[17],0.267 (active)
same,normalized growth,[18],0.973
same,normalized growth,[19],0.986
same,normalized growth,[20],0.97
same,normalized growth,[21],0.932
same,normalized growth,[22],0.97
same,normalized growth,[23],0.675 (active)
same,normalized growth,[24],0.947
same,normalized growth,[25],0.963
same,normalized growth,[26],0.498 (active)
same,normalized growth,[27],1.08
same,normalized growth,[28],0.987
same,normalized growth,[29],0.958
same,normalized growth,[30],0.979
same,normalized growth,[31],0.589
same,normalized growth,[32],0.982
same,normalized growth,[33],0.943
same,normalized growth,[34],0.985
same,normalized growth,[35],0.82
same,normalized growth,[36],0.995
same,normalized growth,[37],0.859
same,normalized growth,[38],0.936
same,normalized growth,[39],0.926
same,normalized growth,[40],0.98
same,normalized growth,[41],0.635 (active)
same,normalized growth,[42],0.912
same,normalized growth,[43],0.931
same,normalized growth,[44],0.828
same,normalized growth,[45],0.948
same,normalized growth,[46],0.983
same,normalized growth,[47],0.923
same,normalized growth,[48],0.964
same,normalized growth,[49],0.967
same,normalized growth,[50],0.935
same,normalized growth,[51],0.973
same,normalized growth,[52],0.962
same,normalized growth,[53],1
same,normalized growth,[54],0.967
same,normalized growth,[55],0.913
same,normalized growth,[56],0.972
same,normalized growth,[57],0.896
same,normalized growth,[58],0.941
same,normalized growth,[59],0.653 (active)
same,normalized growth,[60],0.94
same,normalized growth,[61],0.979
same,normalized growth,[62],0.818
same,normalized growth,[63],0.622 (active)
same,normalized growth,[64],0.653 (active)
same,normalized growth,[65],0.986
same,normalized growth,[66],0.956
same,normalized growth,[67],0.975
same,normalized growth,[68],0.978
same,normalized growth,[69],0.963
same,normalized growth,[70],0.991
same,normalized growth,[71],0.967
CC(C)(C)C(=O)NC(=S)Nc1cccc(C(F)(F)F)c1,normalized growth,"locus YAL013W, strain DEP1, active compounds read low",0.925 (active)
same,normalized growth,"locus YBR229C, strain ROT2, active compounds read low",0.989
same,normalized growth,[8],0.984
same,normalized growth,"locus YDL134C, strain PPH21, active compounds read low",0.804 (active)
same,normalized growth,"locus YDR150W, strain NUM1, active compounds read low",0.91
same,normalized growth,"locus YEL061C, strain CIN8, active compounds read low",0.944
same,normalized growth,"locus YGR078C, strain PAC10, active compounds read low",0.959
same,normalized growth,"locus YGR229C, strain SMI1, active compounds read low",0.959
same,normalized growth,[26],0.527 (active)
same,normalized growth,"locus YHR087W, strain rtc3, active compounds read low",0.99
same,normalized growth,"locus YJL187C, strain SWE1, active compounds read low",0.987
same,normalized growth,"locus YJR043C, strain POL32, active compounds read low",0.957
same,normalized growth,"locus YJR075W, strain HOC1, active compounds read low",0.977
same,normalized growth,"locus YLR039C, strain RIC1, active compounds read low",0.401 (active)
same,normalized growth,"locus YLR058C, strain SHM2 (second series), active compounds read low",0.966
same,normalized growth,"locus YLR085C, strain ARP6, active compounds read low",0.397 (active)
same,normalized growth,"locus YLR262C, strain YPT6, active compounds read low",0.474 (active)
same,normalized growth,"locus YML094W, strain GIM5, active compounds read low",0.846 (active)
same,normalized growth,"locus YMR219W, strain ESC1, active compounds read low",0.978
same,normalized growth,"locus YMR263W, strain SAP30, active compounds read low",0.953
same,normalized growth,"locus YNL153C, strain GIM3, active compounds read low",0.955
same,normalized growth,"locus YNL298W, strain CLA4 (second series), active compounds read low",0.676 (active)
same,normalized growth,"locus YNL322C, strain KRE1, active compounds read low",0.984
same,normalized growth,"locus YNR030W, strain Alg12, active compounds read low",0.722 (active)
same,normalized growth,"locus YOL006C, strain TOP1, active compounds read low",0.238 (active)
same,normalized growth,"locus YPL055C, strain LGE1, active compounds read low",0.785 (active)
same,normalized growth,"locus YPL241C, strain CIN2, active compounds read low",0.755 (active)
same,normalized growth,"locus YPR135W, strain CTF4, active compounds read low",0.569 (active)
